Source: PubChem (National Center for Advancing Translational Sciences (NCATS))
HT1080NT lethal – kills 2HG-producing HT-1080-NT fibrosarcoma cells. Potency, µM (top dose mostly 46.1 µM), without a hit: at the highest dose activity, negative = less viability, actives largely listed as cytotoxic. actives 1.6% (n = 360,000). HT-1080-NT fibrosarcoma viability, CellTiter-Glo ATP luminescence, 48 h;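 further: NT is the 2HG producing partner of a matched IDH1 knockdown line; 0% = DMSO-treated cells and -100% = media-only wells without cells; nearly all actives have a fitted effect of over 55% in size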
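HT-1080-NT fibrosarcoma cells (2HG-overproducing), 750 cells/well in RPMI with 5% FBS, dosed after 2 h and incubated 48 h at 37C. CellTiter-Glo luminescence normalized to DMSO and no-cell wells; concentration-response curves fitted and classed.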
HT1080 IDH1KD tx – kills HT-1080 cells with IDH1 knockdown; Potency, µM (top dose mostly 46.1 µM), inactives show at the top dose activity, negative = toxicity, actives largely listed as cytotoxic; HT-1080 IDH1 knockdown viability, ATP luminescence, 48 h; actives 2% (n = 360,000); AID 686971;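 further: 0% = DMSO wells and -100% = cell-free medium wells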
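Luminescent ATP read-out (CellTiter-Glo, 10 min at room temperature) after 48 h compound exposure at 37 °C gave viability of IDH1-knockdown HT-1080 cells. Activity was normalised to DMSO and cell-free wells, then fitted as concentration-response curves.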
ATXN viability – reduces viability in counter-screen for ATXN expression inhibitors; Potency, µM (doses to about 56.7 µM), hits mostly cytotoxic; AID 651635; actives 0.49% (n = 400,000); S2 cells (HEK-293 line with an ATXN2-luciferase reporter) viability, CellTiter-Fluor protease fluorescence, 24 h; further: nearly all actives have a fitted effect of over 40% in size
KB-V1 cytotox – KB-V1 MDR subline cytotoxicity; KB-V1 MDR cells viability, CellTiter-Glo, 72 h; Potency, µM (titrated, usually from 46.1 µM), most hits filed as cytotoxic; actives 3.4% (n = 400,000); AID 1347076; further: on the % scale 0 is the no-effect control and ±100 the full control effect; nearly all actives have a fitted effect of over 60% in size
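Following 72 h at 37 degrees C with compound, KB-V1 cell viability was read by CellTiter-Glo luminescence, medium being phenol-red-free DMEM plus 10% FBS; concentration-response parameters came from normalized, curve-fitted qHTS data.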
ATXN2 expr inh – reduces ATXN2 reporter expression in HEK-293 cells. actives 0.72% (n = 360,000). HEK-293 ATXN2-luciferase reporter, luminescence, 24 h. Potency, µM (series often up to 57 µM), without a hit: top-dose activity change, negative = inhibition, usual class: inhibitors. AID 1745845; further: on the % scale 0 is the no-effect control and ±100 the full control effect; nearly all actives have a fitted effect of over 55% in size
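qHTS (up to 57 uM final) was run with 24 h compound exposure of reporter cells at 37 °C. Each well was multiplexed: SteadyGlo luminescence measured ATXN2-luciferase expression after a fluorogenic Gly-Phe-AFC viability readout (25 uM final).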
KB-3-1 tox – KB-3-1 parental cell cytotoxicity | KB-3-1 viability, CellTiter-Glo ATP luminescence, 72 h | Potency, µM (doses to about 46.1 µM), hits mostly cytotoxic | actives 1.4% (n = 400,000); further: on the % scale 0 is the no-effect control and ±100 the full control effect; nearly all actives have a fitted effect of over 60% in size
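Parental KB-3-1 adenocarcinoma cells in phenol-red-free DMEM with 10% FBS were pin-treated with compounds at several concentrations, incubated 72 h at 37 °C, and viability read by CellTiter-Glo luminescence; concentration-effect curves were fitted after normalization.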
The depositor's hits bear a star. Sampled rows, rich in hits. Any-hit rate of the full collection: about 6.2%. The call rests on the fitted dose curve; in most records, active means well fitted curve in the direction sought with a large enough effect; inconclusive means small, poorly fitted or top-dose-only effect, or another doubt; inactive means no such curve, though single readings can be large; an effect the other way counts as inactive or inconclusive. Potency means the concentration at half of the fitted maximal effect.

Results for CC(N)c1csc(Nc2nncc3ccccc23)n1 (centres undefined) ?
HT1080NT lethal: inconclusive; HT1080 IDH1KD tx: 18µM*; ATXN viability: inactive; KB-V1 cytotox: inactive; ATXN2 expr inh: inconclusive; KB-3-1 tox: inactive

What do the screens show for `O=C1CCCC2=C1C(c1ccco1)Nc1ccc3ccccc3c12` (centres undefined)?
HT1080NT lethal: -10%; HT1080 IDH1KD tx: inconclusive; ATXN viability: inactive; KB-V1 cytotox: 21µM*; ATXN2 expr inh: 19%; KB-3-1 tox: inactive

Results for Cc1cccc(OCC(=O)N/N=C/c2ccc3c(c2)OCO3)c1 ?
HT1080NT lethal: 1%; HT1080 IDH1KD tx: -1%; ATXN viability: inactive; KB-V1 cytotox: inactive; ATXN2 expr inh: 8%; KB-3-1 tox: inactive

How did CC(=O)N1CCc2c(sc(NC(=O)c3ccc([N+](=O)[O-])o3)c2C(N)=O)C1 do in these assays?
HT1080NT lethal: 6.5µM*; HT1080 IDH1KD tx: 5.8µM*; ATXN viability: 20µM*; KB-V1 cytotox: inactive; KB-3-1 tox: inactive

How did CC(C)(C)c1ccc(O)c(/C=N\O)c1 do in these assays?
HT1080NT lethal: -29%; HT1080 IDH1KD tx: -24%; ATXN viability: inactive; KB-V1 cytotox: inactive; ATXN2 expr inh: 34%; KB-3-1 tox: inactive

How did COc1ccc(CNC(=O)C2CC(c3cccc(OC)c3)=NO2)cc1 (centres undefined) do in these assays?
HT1080NT lethal: 4%; HT1080 IDH1KD tx: -1%; ATXN viability: inactive; KB-V1 cytotox: inactive; ATXN2 expr inh: -3%; KB-3-1 tox: inactive

Results for Cc1ccc(C)c(S(=O)(=O)N2CCCCC2CCNC(=O)C(=O)NCCc2ccco2)c1 (centres undefined) ?
HT1080NT lethal: -1%; HT1080 IDH1KD tx: -5%; ATXN viability: inconclusive; KB-V1 cytotox: inactive; ATXN2 expr inh: -25%; KB-3-1 tox: inactive

What do the screens show for `O=C(NCc1ccccc1Cl)c1ccc2nc([C@@H]3O[C@H](CO)[C@H](O)[C@H](O)[C@H]3O)[nH]c2c1`?
HT1080NT lethal: 14%; HT1080 IDH1KD tx: 18%; ATXN viability: inactive; KB-V1 cytotox: inactive; ATXN2 expr inh: 10%; KB-3-1 tox: inactive

What do the screens show for `COc1cc2c3c(cccc3c1)C(=O)N(CCN1CCCC1)C2=O`?
HT1080NT lethal: 13µM*; HT1080 IDH1KD tx: 8.2µM*; ATXN viability: inactive; KB-V1 cytotox: 10µM*; KB-3-1 tox: inconclusive

What do the screens show for `Cc1cc(C)cc(NC2=CC(c3cccc(F)c3)N(c3cc(C)cc(C)c3)C2=O)c1` (centres undefined)?
ATXN viability: inactive; KB-V1 cytotox: inactive; ATXN2 expr inh: 10%; KB-3-1 tox: inactive

Results for COc1cc2nc(N(CCCN(C)C)C(=O)c3ccc(C(=O)c4ccccc4)cc3)sc2cc1OC ?
HT1080NT lethal: 0%; HT1080 IDH1KD tx: -1%; KB-V1 cytotox: inactive; ATXN2 expr inh: inconclusive; KB-3-1 tox: inactive

Results for Cc1cc(C)nc(NC(=O)/C=C/c2ccc3c(c2)OCO3)c1 ?
HT1080NT lethal: inconclusive; HT1080 IDH1KD tx: 4.6µM*; ATXN viability: inactive; KB-V1 cytotox: inconclusive; ATXN2 expr inh: 34%; KB-3-1 tox: inconclusive

Results for CCc1ccc(-n2c(=O)c3c4c(sc3n(Cc3ccccc3C#N)c2=O)CCC4)cc1 ?
ATXN viability: inactive; KB-V1 cytotox: inactive; ATXN2 expr inh: -7%; KB-3-1 tox: inactive

Results for CCc1nc2c(OCc3cc(Cl)cc(Cl)c3)cccn2c1N(C=O)Cc1ccccc1 ?
HT1080NT lethal: inconclusive; HT1080 IDH1KD tx: inconclusive; ATXN viability: inconclusive; KB-V1 cytotox: 21µM*; ATXN2 expr inh: inconclusive; KB-3-1 tox: inconclusive

Results for COc1ccccc1CCNc1ncnc2sc(C(=O)N3CCCCC3)c(C)c12 ?
ATXN viability: inactive

Results for Brc1ccccc1-c1nnc(CSc2nncn2-c2ccccc2)o1 ?
HT1080NT lethal: -2%; HT1080 IDH1KD tx: 1%; ATXN viability: inactive; KB-V1 cytotox: inactive; ATXN2 expr inh: 2%; KB-3-1 tox: inactive

What do the screens show for `CC1(C)Cc2c(sc(NC(=O)c3ccc4ncsc4c3)c2C(N)=O)C(C)(C)N1`?
HT1080NT lethal: 23µM*; HT1080 IDH1KD tx: 23µM*; ATXN viability: inactive; KB-V1 cytotox: inconclusive; KB-3-1 tox: inconclusive

How did C=CCNC(=O)c1ccc([N+](=O)[O-])c(Cl)c1 do in these assays?
HT1080NT lethal: 4%; HT1080 IDH1KD tx: 2%; ATXN viability: inactive; KB-V1 cytotox: inactive; ATXN2 expr inh: 4%; KB-3-1 tox: inactive

How did CC1CN(C(=O)Cn2cc(S(=O)(=O)CC(=O)N3CCOCC3)c3ccccc32)CC(C)O1 (centres undefined) do in these assays?
HT1080NT lethal: 19%; HT1080 IDH1KD tx: 13%; ATXN viability: inactive; KB-V1 cytotox: inactive; ATXN2 expr inh: 19%; KB-3-1 tox: inactive

What do the screens show for `CC(C=CC=C(C)C=CC1=C(C)CCCC1(C)C)=CC=CC=C(C)C=CC=C(C)C=CC1=C(C)CCCC1(C)C`?
ATXN2 expr inh: 9%

Results for CCCCn1c(SCC(=O)Nc2nnc(C)s2)nc2c1c(=O)n(C)c(=O)n2C ?
HT1080NT lethal: 4%; HT1080 IDH1KD tx: -7%; ATXN viability: inactive; KB-V1 cytotox: inactive; ATXN2 expr inh: 2%; KB-3-1 tox: inactive

Results for Cc1ccc(NC(=O)c2cc(N3C(=O)C=CC3=O)ccc2N2CCOCC2)cc1 ?
HT1080NT lethal: inconclusive; HT1080 IDH1KD tx: 23µM*; ATXN viability: inconclusive; KB-V1 cytotox: inactive; ATXN2 expr inh: inconclusive; KB-3-1 tox: inconclusive

How did O=[S+]([O-])(Nc1ccccc1F)c1cccc(NC/C=C/c2ccccc2)c1 do in these assays?
KB-V1 cytotox: inactive; KB-3-1 tox: inactive

What do the screens show for `Cc1ccc(CNc2ccc(S(=O)(=O)N3CCOCC3)cc2[N+](=O)[O-])cc1`?
HT1080NT lethal: 0%; HT1080 IDH1KD tx: -8%; ATXN viability: inactive; KB-V1 cytotox: 5.2µM*; ATXN2 expr inh: -14%; KB-3-1 tox: inactive

How did CC(C)C(NS(=O)(=O)c1ccc2c(c1)oc(=O)n2C)C(=O)NCCc1ccccc1 (centres undefined) do in these assays?
ATXN viability: inactive; KB-V1 cytotox: inactive; ATXN2 expr inh: 12%; KB-3-1 tox: inactive

How did CC1CCCC(NC(=S)Nc2ccc(SC(F)F)cc2)C1C (centres undefined) do in these assays?
HT1080NT lethal: inconclusive; HT1080 IDH1KD tx: inconclusive; ATXN viability: inactive; KB-V1 cytotox: 23µM*; ATXN2 expr inh: inconclusive; KB-3-1 tox: 18µM*

What do the screens show for `O=C(COc1cccc2c1CCN(Cc1ccc(Br)cc1)C2=O)N1CCOCC1`?
HT1080NT lethal: -14%; HT1080 IDH1KD tx: -2%; ATXN viability: inactive; KB-V1 cytotox: 4.1µM*; ATXN2 expr inh: -35%; KB-3-1 tox: inconclusive
